MITF inh: MITF inhibitors, primary screen, biochemical, AlphaScreen, human; Microphthalmia-associated transcription factor (Homo sapiens), O75030; AlphaScreen MITF homodimerization, bead proximity signal; inhibition, % at 2.6 µM; 650,000 compounds, 0.91% hits; AID 1259374, 2018; in the data active = inhibition above about 50%;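 note: 0% = vehicle wells with protein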
TEAD-YAP block: TEAD-YAP interaction inhibition, primary screen, TEAD-YAP interaction inhibitor project, luminescence, HEK-TIYL cells; 640,000 compounds, 1.4% hits; TEAD-Gal4/YAP UAS-luciferase luminescence; inhibition, % at 9.12 µM; in the data active = inhibition above about 32%;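 note: 0% = median of test compound wells and 100% = reference inhibitor wells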
FBW7 act: FBW7 E3 ligase activators, primary screen, biochemical, AlphaScreen, human; F-box/WD repeat-containing protein 7 (Homo sapiens), Q969H0; AlphaScreen FBW7–phospho-cyclin E peptide binding, activator screen; normalized activity (activation), % at 26.1 µM; 650,000 compounds, 0.13% hits; in the data active = normalized activity above about 1.9%;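 note: purified mutant Fbw7 with reduced substrate affinity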
GPR151 ag: activators of human GPR151, primary screen, cell-based, PathHunter beta-arrestin, luminescence. G-protein coupled receptor 151 (Homo sapiens), Q8TDV0. PathHunter beta-arrestin GPR151 cells. activation, % at 11.2 µM. 650,000 compounds, 1% hits. AID 1508602, 2020; in the data active = activation above about 4.9%;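 note: 0% = median of compound wells and 100% = cells with positive control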
GPR151 conf act: GPR151 activators, triplicate retest, confirmation, cell-based, PathHunter beta-arrestin, luminescence. activation, % at 11.2 µM. AID 1508609, 2020. GPR151 PathHunter beta-arrestin cells, 90 min; % of EA-reagent control over plate median. shares compounds with GPR151 ag. 6,700 tested, under 10 active;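 active = mean percent activation across replicates above the confirmation screen cutoff of 4.91%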
GPR119 counter: GPR119 activators in beta-arrestin cells, counter-screen for GPR151 activator project, cell-based, PathHunter beta-arrestin, luminescence, triplicate; AID 1508611, 2020; 6,700 compounds, 0.3% hits; 90 min; 0 = compound-well median, 100 = enzyme-acceptor control; activation, % at 11.2 µM; shares compounds with GPR151 ag;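 active = mean percent activation in the counterscreen above 29.09%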;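 note: counterscreen on off-target GPR119 to flag nonselective hits from the GPR151 activator screen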
* = called active by the depositor; . = no result shown. Most compounds without a hit are left out; they make up all but 3.5% or so of the library.

SMILES	MITF inh	TEAD-YAP block	FBW7 act	GPR151 ag	GPR151 conf act	GPR119 counter
O=C1N[C@@H](Cc2c[nH]c3ccccc23)C(=O)N2CCN(C(=O)c3ccc4ccccc4c3)C[C@H]12	4	5	0	2	.	.
COC(=O)C1=C(C)N(C)C(=O)NC1c1ccc(Br)cc1 (configuration not stated)	9	11	0	5.2*	0	-4
CCCn1ncc(CN2CCC(n3nccc3NC(=O)CCc3ccccc3)CC2)c1C	19	-4	0	6.6*	-1	-12
Cc1ccc(C(=O)NCCNC(=O)COc2ccccc2)cc1	2	-3	0	-2	.	.
Cn1nc(C(=O)NCc2ccc(F)cc2)c2c1-c1ccccc1OC2	-6	-10	0	12*	1	-1
N#Cc1c(NC(=O)c2ccc([N+](=O)[O-])cc2[N+](=O)[O-])sc2c1CCCC2	-19	2	0	0	.	.
c1cc(-n2cnc(N3CCOCC3)n2)ccc1Nc1ncc2cc(-c3cn[nH]c3)ccc2n1	40	-6	1	-2	.	.
CCOc1cc(C2C(C(=O)OC)=CN(Cc3ccc(Cl)cc3)C=C2C(=O)OC)ccc1O	-2	-4	0	-1	.	.
C=CCOC(=O)C1=C(C)NC(C)=C(C(=O)OCC=C)C1c1cccc(Oc2ccccc2)c1	9	3	1	7.1*	0	-4

Screening data as filed in PubChem BioAssay.
